Data reported in PubChem BioAssay (NCATS).
“And” between values parts separate entries of the source, which are not always exact repeats. Equal entries are not always repeated. Records with an inconclusive call do not appear. More than one record can exist for a structure, and the calls need not agree. The source made the active and inactive calls. The call rests on the fitted dose curve; in most records, active means well fitted curve in the direction sought with a large enough effect; inconclusive means small, poorly fitted or top-dose-only effect, or another doubt; inactive means no such curve, though single readings can be large; an effect the other way counts as inactive or inconclusive.

Target: Guanine nucleotide-binding protein G(i) subunit alpha-1 (Homo sapiens) (UniProt P63096)
Test: qHTS Assay for Inhibitors of RGS12 GoLoco Motif Activity (Green Fluorophore) (AID 879);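 further: 0% = labeled peptide with Gαi1 and full inhibition = labeled peptide alone without protein; negative values mean loss of peptide binding seen as reduced polarization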
Conditions: Galphai1/FITC-RGS12 GoLoco peptide, fluorescence polarization; series mostly up to 57.1 µM; activity, negative = inhibition: at the top concentration
Outline: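 Fluorescence polarization assay: 50 nM Gαi1 with 10 nM FITC-labeled RGS12 GoLoco peptide in 10 mM Tris pH 7.5, 150 mM NaCl, 0.1 mM GDP, 0.05% NP40, 10 min at room temperature with compound.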

Guanine nucleotide-binding protein G(i) subunit alpha-1 (Homo sapiens), sequence (P63096 whole entry, looked up): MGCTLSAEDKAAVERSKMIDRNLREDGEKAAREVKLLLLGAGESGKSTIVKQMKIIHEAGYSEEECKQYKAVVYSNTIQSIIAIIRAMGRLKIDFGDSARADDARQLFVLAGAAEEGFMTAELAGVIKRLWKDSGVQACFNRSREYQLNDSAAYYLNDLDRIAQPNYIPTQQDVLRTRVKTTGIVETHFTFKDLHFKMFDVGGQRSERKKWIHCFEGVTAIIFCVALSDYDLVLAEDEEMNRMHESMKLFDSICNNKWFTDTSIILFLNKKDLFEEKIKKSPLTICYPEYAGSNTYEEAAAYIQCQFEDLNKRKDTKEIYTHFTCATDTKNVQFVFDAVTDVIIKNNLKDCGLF

Row | SMILES | activity, negative = inhibition | outcome
1 | NCc1cc(=O)[nH]o1 | 3.72% (inactive) | –
2 | Cc1nc(-c2ccc(-c3ccc(C(=O)N4CCc5cc6c(cc54)C4(CCN(C)CC4)CO6)cc3)c(C)c2)no1 | -5.74% (inactive) | –
3 | CC1=NN=C(c2ccc(N)cc2)c2cc3c(cc2C1)OCO3 | 6.46% (inactive) | –
4 | C[C@@H]1O[C@H](C[N+](C)(C)C)C[C@H]1O | 17.4% (inactive) | –
5 | NCCc1c[nH]c2ccc(O)cc12 | -15.9% (inactive) | –
6 | CC(C)Oc1cccnc1N(C)C1CCN(Cc2ccccc2)CC1 | -18.6% (inactive) | –
7 | CN[C@@H]1C[C@@H](c2ccc(Cl)c(Cl)c2)c2ccccc21 | -14.7% (inactive) | –
8 | CNCCc1c[nH]c2ccc(O)cc12 | -9.42% (inactive) | –
9 | NCCc1c[nH]c2ccccc12 | 4.37% (inactive) | –
10 | COc1ccc2c(c[n+](C)c3c4cc5c(cc4ccc23)OCO5)c1OC | -14% (inactive) | –
11 | CCCN(CCC)[C@@H]1CCc2ccc(O)cc2C1 | – | inactive
12 | CCCN1CCO[C@@H]2c3cc(O)ccc3OC[C@H]21 | – | inactive
13 | Cn1cnc(CCN)c1 | -9.65% (inactive) | –
14 | O=C(O)CC[N+](=O)[O-] | -10.2% (inactive) | –
15 | CC(=O)NCCc1c[nH]c2ccccc12 | 3.17% (inactive) | –
16 | c1ccc2sc(C3(N4CCCCC4)CCCCC3)cc2c1 | -17.6% (inactive) | –
17 | NC(N)=NOCCC(N)C(=O)O (centres undefined) | 0.0375% (inactive) | –
18 | NC(=NCCC[C@H](N)C(=O)O)N[N+](=O)[O-] | -13.5% (inactive) | –
19 | O=C1CCCN1CC#CCN1CCCC1 | -17.8% (inactive) | –
20 | O=C(O)Cc1cnc[nH]1 | -6.92% (inactive) | –
21 | C[C@]12N[C@H](Cc3ccccc31)c1ccccc12 | – | inactive

Target: Cytochrome P450 2C9 (Homo sapiens) (UniProt P11712)
Test: qHTS Assay for Inhibitors and Substrates of Cytochrome P450 2C9 (AID 883); further: nearly all actives have a fitted effect of over 60% in size; further: potency means the concentration at half of the fitted maximal effect; on activity change, negative = inhibition: on the % scale 0 is the no-effect control and ±100 the full control effect
Conditions: recombinant CYP2C9, luciferin-H luminescence, 60 min; series mostly up to 57.1 µM; activity change, negative = inhibition: at the top concentration
Outline: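 Inhibition of CYP2C9 is scored as loss of luminescence, with 57uM sulphaphenazole defining 100% inhibition. Substrate Luciferin-H is used at 100uM, equal to its KM; enzyme at 10nM in 25mM KPO4, 60 min at 37C with NADPH regeneration.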

Cytochrome P450 2C9 (Homo sapiens), sequence (P11712 whole entry, looked up): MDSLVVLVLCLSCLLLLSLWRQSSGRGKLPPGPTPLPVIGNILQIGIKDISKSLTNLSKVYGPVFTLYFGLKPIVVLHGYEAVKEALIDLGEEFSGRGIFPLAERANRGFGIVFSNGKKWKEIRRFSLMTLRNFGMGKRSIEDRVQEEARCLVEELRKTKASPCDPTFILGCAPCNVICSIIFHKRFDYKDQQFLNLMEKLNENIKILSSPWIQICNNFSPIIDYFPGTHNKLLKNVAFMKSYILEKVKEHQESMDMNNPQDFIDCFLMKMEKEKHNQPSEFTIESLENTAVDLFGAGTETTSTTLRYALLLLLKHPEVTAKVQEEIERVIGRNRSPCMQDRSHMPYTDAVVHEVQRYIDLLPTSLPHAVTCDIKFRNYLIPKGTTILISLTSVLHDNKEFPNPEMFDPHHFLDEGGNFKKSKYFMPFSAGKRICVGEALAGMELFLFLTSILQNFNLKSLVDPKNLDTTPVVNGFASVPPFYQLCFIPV

Row | SMILES | Potency | activity change, negative = inhibition
22 | Cc1nc(-c2ccc(-c3ccc(C(=O)N4CCc5cc6c(cc54)C4(CCN(C)CC4)CO6)cc3)c(C)c2)no1 | 7.94 µM (active) | –
23 | CC1=NN=C(c2ccc(N)cc2)c2cc3c(cc2C1)OCO3 | 1.26 µM (active) | –
24 | O=c1cccc2n1CC1CNC[C@H]2C1 | – | 22.2% (inactive)
25 | CCCN(CCC)[C@@H]1CCc2ccc(O)cc2C1 | – | 39.8% (inactive)
26 | Cn1cnc(CCN)c1 | – | 44.5% (inactive)
27 | CC(C)c1ccc2c(c1)c(SC(C)(C)C)c(CC(C)(C)C(=O)O)n2Cc1ccc(Cl)cc1 | 6.31 µM (active) | –
28 | CC(=O)NCCc1c[nH]c2ccccc12 | – | -1.65% (inactive)
29 | O=C1CCCN1CC#CCN1CCCC1 | inactive and 2 µM (active) | –

Target: Cytochrome P450 3A4 (Homo sapiens) (UniProt P08684)
Test: qHTS Assay for Inhibitors and Substrates of Cytochrome P450 3A4 (AID 884); further: nearly all actives have a fitted effect of over 50% in size; further: potency means the concentration at half of the fitted maximal effect; on activity change, negative = inhibition: on the % scale 0 is the no-effect control and ±100 the full control effect
Conditions: recombinant CYP3A4, Luciferin-PPXE luminescence; series mostly up to 57.1 µM; activity change, negative = inhibition: at the top concentration
Outline: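 20 nM human CYP3A4 with 25 uM Luciferin-PPXE (at KM) in 200 mM KPO4, preincubated 10 min with compound; NADPH regeneration started a 60 min RT reaction. Luciferin detected by luminescence, normalized to 57 uM ketoconazole as full inhibition.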

Cytochrome P450 3A4 (Homo sapiens), sequence (P08684 whole entry, looked up): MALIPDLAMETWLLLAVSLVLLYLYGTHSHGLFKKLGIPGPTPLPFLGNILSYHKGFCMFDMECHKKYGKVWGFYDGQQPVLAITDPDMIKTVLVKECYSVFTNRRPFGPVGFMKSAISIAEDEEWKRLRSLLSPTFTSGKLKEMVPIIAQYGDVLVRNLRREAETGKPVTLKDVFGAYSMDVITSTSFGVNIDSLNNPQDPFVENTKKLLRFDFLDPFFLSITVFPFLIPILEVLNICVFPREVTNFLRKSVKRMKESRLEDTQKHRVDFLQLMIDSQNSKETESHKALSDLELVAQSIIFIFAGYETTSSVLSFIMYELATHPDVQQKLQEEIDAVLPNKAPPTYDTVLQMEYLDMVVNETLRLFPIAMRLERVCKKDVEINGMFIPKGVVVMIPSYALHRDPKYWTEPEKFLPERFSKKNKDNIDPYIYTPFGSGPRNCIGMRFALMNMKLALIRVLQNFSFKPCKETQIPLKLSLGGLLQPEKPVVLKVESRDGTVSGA

Row | SMILES | activity change, negative = inhibition | Potency
30 | O=C(O)CCCOc1ccc(Cl)cc1Cl | -13% (inactive) | –
31 | CNCCc1c[nH]c2ccc(O)cc12 | -11.9% (inactive) | –
32 | NCCc1c[nH]c2ccccc12 | – | inactive
33 | CC[C@@H]1C(=O)OC[C@@H]1Cc1cncn1C | – | 12.6 µM (active)
34 | COc1ccc(C(=O)c2c(C)n(CCN3CCOCC3)c3cc(I)ccc23)cc1 | – | 5.01 µM (active)
35 | O=C(O)CC[N+](=O)[O-] | -19.8% (inactive) | –
36 | O=C(N[C@H]1CN2CCC1CC2)c1ccc(Cl)cc1 | -7.71% (inactive) | –
37 | C#CC1(O)CCC2C3CCC4=CC(=O)CCC4(C)C3CCC21C (centres undefined) | -14.1% (inactive) | –
38 | O=C1CCCN1CC#CCN1CCCC1 | -3.5% (inactive) | –
39 | CCCCCCCCCCCCCCCC[N+](C)(C)C | -21.2% (inactive) | –
